Assay outcomes from PubChem.
A selection: hits, their analogues and other compounds. The true share with any hit is near 2.4%.
Pol beta inh – blocks human DNA polymerase beta activity | P06746 | Pol beta primer extension/strand displacement, fluorescence kinetic | Potency, µM (doses to about 114 µM), for the others: at the top dose activity change, negative = inhibition, actives largely listed as inhibitors | 340,000 compounds, 1.3% hits; also: % is scaled to controls: 0 for no effect and ±100 for the full control effect
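Human Pol beta at 10 nM; strand-displacement substrate 50 nM final. Compound exposure 15 min at room temperature before start, reaction 10 min at room temperature.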
FEN1 inh – inhibitors of human flap endonuclease 1 | P39748 | Recombinant FEN1 flap cleavage, fluorescence, 15 min | Potency, µM (doses to about 114 µM), for inactives: top-dose activity change, negative = inhibition, usual class: inhibitors | 390,000 compounds, 0.35% hits | AID 588795; also: % is scaled to controls: 0 for no effect and ±100 for the full control effect; nearly all actives have a fitted effect of over 65% in size
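In this screen, 50 nM flap DNA substrate was added to 10 nM FEN1 pretreated with compound for 15 min at room temperature; cleavage was followed with reads at 0 and 15 min, and Hill fitting gave concentration–response parameters.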
WRN helicase inh – WRN helicase (human) inhibition | WRN helicase unwinding, fluorescent forked duplex, kinetic | Potency, µM (doses to about 114 µM), without a hit: at the highest dose activity change, negative = inhibition, actives largely listed as inhibitors | 360,000 compounds, 0.46% hits | AID 651768; also: % is scaled to controls: 0 for no effect and ±100 for the full control effect; nearly all actives have a fitted effect of over 55% in size
Target sequence (Q14191 whole entry, looked up): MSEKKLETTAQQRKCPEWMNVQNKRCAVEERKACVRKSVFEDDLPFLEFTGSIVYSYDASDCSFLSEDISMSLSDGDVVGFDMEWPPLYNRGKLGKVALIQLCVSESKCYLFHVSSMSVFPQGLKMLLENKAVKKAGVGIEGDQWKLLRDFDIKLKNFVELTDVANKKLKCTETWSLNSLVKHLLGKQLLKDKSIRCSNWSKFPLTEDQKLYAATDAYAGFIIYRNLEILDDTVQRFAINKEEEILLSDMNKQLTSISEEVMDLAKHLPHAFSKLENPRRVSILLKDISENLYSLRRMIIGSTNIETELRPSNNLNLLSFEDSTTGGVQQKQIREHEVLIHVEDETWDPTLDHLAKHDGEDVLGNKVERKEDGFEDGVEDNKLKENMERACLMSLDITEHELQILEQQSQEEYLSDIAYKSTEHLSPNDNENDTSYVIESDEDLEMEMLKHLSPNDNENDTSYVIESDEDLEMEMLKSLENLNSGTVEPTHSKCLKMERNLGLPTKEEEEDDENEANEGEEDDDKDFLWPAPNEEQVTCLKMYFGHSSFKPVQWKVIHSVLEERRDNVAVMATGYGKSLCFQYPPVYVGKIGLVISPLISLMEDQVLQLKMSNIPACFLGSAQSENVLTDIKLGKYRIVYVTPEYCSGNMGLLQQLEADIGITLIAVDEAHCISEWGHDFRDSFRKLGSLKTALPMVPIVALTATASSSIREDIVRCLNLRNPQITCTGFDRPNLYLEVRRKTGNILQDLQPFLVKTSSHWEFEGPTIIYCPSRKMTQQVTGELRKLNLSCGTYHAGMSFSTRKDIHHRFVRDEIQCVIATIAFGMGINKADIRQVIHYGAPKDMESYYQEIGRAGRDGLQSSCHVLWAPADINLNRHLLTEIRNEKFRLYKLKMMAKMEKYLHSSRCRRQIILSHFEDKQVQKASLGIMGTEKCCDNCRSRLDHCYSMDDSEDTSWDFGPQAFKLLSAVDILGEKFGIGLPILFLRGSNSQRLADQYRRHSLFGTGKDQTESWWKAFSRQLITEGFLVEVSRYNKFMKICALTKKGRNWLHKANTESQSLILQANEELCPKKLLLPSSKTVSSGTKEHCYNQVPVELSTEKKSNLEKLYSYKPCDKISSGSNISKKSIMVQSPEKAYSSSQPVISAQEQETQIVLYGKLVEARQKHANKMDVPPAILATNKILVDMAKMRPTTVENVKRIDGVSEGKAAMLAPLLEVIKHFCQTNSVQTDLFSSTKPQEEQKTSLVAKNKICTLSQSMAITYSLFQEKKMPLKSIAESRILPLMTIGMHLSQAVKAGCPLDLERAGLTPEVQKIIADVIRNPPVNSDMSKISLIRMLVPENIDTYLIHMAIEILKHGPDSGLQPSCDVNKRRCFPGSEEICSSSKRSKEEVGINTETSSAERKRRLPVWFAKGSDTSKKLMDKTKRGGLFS
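Primary qHTS, 1536-well format. 20 nM WRN + compound, 15 min RT; start with 100 nM forked fluorophore/quencher duplex, 2 mM ATP (final); kinetic read ex 525/em 598 nm.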
POLI inh – blocks human DNA polymerase iota activity. Potency, µM (doses to about 115 µM), for the others: at the highest dose activity, negative = inhibition, most hits filed as inhibitors. Pol iota fluorescent replication assay, 10 min. 390,000 compounds, 1% hits. AID 588590
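Pol iota at 10 nM preincubated 15 min with compounds at room temperature; reaction started with fluorescent substrate, 50 nM final. Fluorescence read kinetically at 0 and 10 min; buffer-only wells as negative control.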
POLH inh – DNA polymerase eta (human) inhibition | Q9Y253 | recombinant Pol eta, fluorescent DNA replication assay | Potency, µM (top dose mostly 114 µM), inactives show at the highest dose activity change, negative = inhibition, hits mostly inhibitors | 390,000 compounds, 1.2% hits | AID 588591; also: % is scaled to controls: 0 for no effect and ±100 for the full control effect
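Pol eta (10 nM) was preincubated with compounds for 15 min at room temperature, after which fluorescent replication substrate (50 nM final) was added to start the reaction. Fluorescence was read kinetically at 0 and 10 min.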
Pol kappa inh – DNA polymerase kappa (human) inhibition. Q9UBT6. purified Pol kappa, fluorescent DNA synthesis assay, 10 min. Potency, µM (highest dose often 107 µM), inactives show at the top dose activity, negative = inhibition, hits mostly inhibitors. 400,000 compounds, 0.53% hits. AID 588579; also: % is scaled to controls: 0 for no effect and ±100 for the full control effect
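Here, compound and 10 nM enzyme are combined for 15 min at room temperature; adding 50 nM substrate (final) starts DNA synthesis, tracked by fluorescence at 0 and 10 min against buffer-only wells.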
The depositor's hits bear a star; ? = inconclusive; . = not tested or not shown; [ ] = another dose, or the depositor's remark. Calls follow the shape of the dose curve; as a rule, active = well fitted curve in the direction sought with a large enough effect; inconclusive = small, poorly fitted or top-dose-only effect, or another doubt; inactive = no such curve, though single readings can be large; an effect the other way counts as inactive or inconclusive. Potency is read from the fitted curve at half-maximal effect.

SMILES	Pol beta inh	FEN1 inh	WRN helicase inh	POLI inh	POLH inh	Pol kappa inh
COc1cc(C(CCN2CCCC2)c2c(OC)cc(OC)c3ccc(=O)oc23)cc(OC)c1OC (stereo not drawn)	-27.9%	-2.3%	5.5%	25.9%	-14.3%	9.6%
NS(=O)(=O)c1ccc(-c2ccc(/C=C3\NC(=S)NC3=O)o2)cc1	10.7%	50.1µM*	-31.4%	10µM*	79.4µM*	50.1µM*
Cc1ccc(Cl)cc1N1CCN(C(=O)CSc2ccsc2[N+](=O)[O-])CC1	20µM*	-0.4%	-23.2%	?	22.4µM*	-32.7%
COc1cccc(N2CC34C=CC(O3)C(C(=O)O)C4C2=O)c1 (stereo not drawn)	?	-10.7%	-27.9%	?	14.1µM*	?
O=C(Nc1ccc(-n2nncc2-c2ccco2)cc1)c1cc2ccccc2oc1=O	28.2µM*	-22.3%	50.1µM*	11.2µM*	89.1µM*	5.62µM*
CCCCNC(=O)[C@@H]1CC=C[C@@H]2CCN(Cc3ccccc3)C(=O)[C@@H]21	.	-0.2%	.	14.1%	.	-24.7%
CC(C)Oc1ccc2c(=O)c3cc(C(=O)O)ccc3oc2c1	.	.	.	.	.	-8.8%[19.4 µM]
Cc1ccccc1CSc1nnnn1-c1ccc(C(N)=O)cc1	-13.5%	3.6%	-11.0%	134.9%	-22.0%	-7.4%
O=c1cc(-c2ccc(O)c(O)c2)oc2ccccc12	.	.	.	.	.	14.1µM*
CC1=NN(c2ccccc2)C(=O)/C1=C/c1ccc(Cl)cc1	-28.9%	?	2.6%[11.6 µM]	?	-1.6%	2.2%
CC(C)CCNC(=O)CN(Cc1ccco1)C(=O)c1snc(C(N)=O)c1N	37.5%	-3.6%	-11.8%	63.4%	8.2%	-0.6%
COc1ccc(CNc2ncncc2-c2ccc(N(C)C)cc2)c(OC)c1	.	.	.	.	.	-3.0%[60.1 µM]
COc1cc(N)c2ncccc2c1SC	.	.	0.5%	.	-22.4%	.
Clc1ccc2c(N/N=C/c3cccc(Br)c3)ccnc2c1	31.6µM*	-12.6%	-17.4%	-12.1%	2.0%	-11.4%
O=[N+]([O-])c1cc2c(c([N+](=O)[O-])c1)Nc1ccccc1O2	.	.	-4.9%	.	?	.
CCN(CC)c1ccc(C(=O)O)cc1	-2.7%	14.5%	-5.0%	-6.1%	-2.9%	-5.9%
O=C1c2cccnc2-c2ncccc21	-0.4%	-11.0%	-11.2%	12.7%	-9.3%	-5.3%
COc1ccc(/C=C2\SC(=S)N(CCCC(=O)Nc3ccccc3C(=O)O)C2=O)cc1OC	-1.5%	-18.7%	2.9%[11.6 µM]	?	89.1µM*	3.4%
CCc1cc(/C=C/c2ccnc3ccccc23)ccc1N(C)C	.	?	.	30.2%	.	-9.4%
Cc1ccc(CN2CC(C(=O)Nc3cc(S(C)(=O)=O)ccc3Cl)CC2=O)cc1 (stereo not drawn)	14.1µM*	-7.5%	-2.7%[57.1 µM]	-9.8%	?	-16.7%
Cc1nc2ccc(NC(=S)NC3CC3)cc2nc1C	2.9%	3.5%	4.2%	56.7%	-11.4%	-16.2%
Cc1cc(C)cc(NC(=O)CCc2nc3sc4c(c3c(=O)[nH]2)CCCC4)c1	.	9.1%	-14.8%	44.7µM*	20µM*	?
O=C1OC(c2ccc(Cl)cc2)=N/C1=C\C=C\c1ccco1	28.2µM*	-8.2%	-13.4%	?	18.4%	?
Cc1ccc(C)c(CSc2nnc(C)c(=O)[nH]2)c1	5.4%	-2.7%	-11.9%	72.3%	-19.0%	-2.6%
CO[C@]1(NC(=O)CSCC#N)C(=O)N2C(C(=O)O)=C(CSc3nnnn3C)CS[C@H]21	.	.	.	.	.	-6.7%[12 µM]
SMILES	Pol beta inh	FEN1 inh	WRN helicase inh	POLI inh	POLH inh	Pol kappa inh
c1ccc(-c2nc3ccccc3o2)nc1	2.0%	-4.5%	-5.9%	8.0%	-11.4%	-10.4%
CCOC(=O)C(=CNNc1cccc(Cl)c1)C(=O)OCC	-2.6%	-11.1%	50.1µM*	102.3%	-3.3%	-15.1%
C#CCOCCOCCOCCNc1nc(N2CCN(C(=O)CCCCCCCCCCNC(=O)Cn3cc(CCCCCN)nn3)CC2)nc(N2CCN(C(=O)CCCCCCCCCCNC(=O)[C@H]([C@@H](C)CC)n3cc(CCCCCN)nn3)CC2)n1	.	?	56.2µM*	?	?	7.4%
CCOCN(C(=O)Cn1cnc2cc(C)c(C)cc21)c1c(C)cccc1CC	0.7%	-10.2%	.	15.9%	-15.1%	-9.9%
Cc1ccccc1OCC(=O)OCC(=O)Nc1ccc2c(c1)OCCO2	.	0.5%	-3.4%	12.6µM*	-3.1%	-4.1%
Cc1cc2nc(-c3cccnc3SCC(=O)NC3CC3)[nH]c2cc1C	-16.6%	.	.	.	.	.
CCc1ccccc1N(CC(=O)NCc1ccco1)C(=O)c1snc(C(N)=O)c1N	50.1µM*	5.9%	-19.3%	?	20µM*	-35.1%
O=C(O)c1cccc(Cn2c(Cl)c(/C=N/NC(=O)c3cc4ccccc4cc3O)sc2=O)c1	11.2µM*	17.8µM*	39.8µM*	8.91µM*	6.31µM*	31.6µM*
CC[C@]12c3[nH]c4ccc(Cl)cc4c3CCN1C(=O)[C@@H](CC(=O)NCCCn1ccnc1)C[C@@H]2C(=O)N1CCN(C(=O)C2CC2)CC1	.	-0.7%	-0.8%[11.6 µM]	89.1µM*	-5.6%	13.9%
Cc1cc2nc(-c3cccnc3SCC(=O)NCc3ccco3)[nH]c2cc1C	50.1µM*	-18.0%	-16.9%	6.9%	-18.8%	-3.1%
O=C(CCN1C(=O)/C(=C/c2cccs2)SC1=S)Nc1ccc(C(=O)O)c(O)c1	?	-0.6%	-12.1%[11.6 µM]	17.9%	39.8µM*	-2.7%
Cc1oc(C)c2c(=O)ccc3c(c12)OC(N)=C(C#N)C3c1ccc(F)cc1 (stereo not drawn)	20µM*	-22.0%	-34.0%	?	?	?
O=C(O)C1CSC(c2ccco2)N1 (stereo not drawn)	8.91µM*	?	14.1µM*	?	10µM*	17.8µM*
C(=C\c1ccco1)/c1nc2ccccc2[nH]1	-17.5%	-15.6%	1.2%	2.4%	-19.3%	-2.7%
O=C(OCCF)N1CCN(/[N+]([O-])=N/Oc2ccc([N+](=O)[O-])cc2[N+](=O)[O-])CC1	.	?	.	-12.7%	.	-5.7%
COc1ccc(OC)c(C2/C(=C(/O)c3ccccc3)C(=O)C(=O)N2Cc2ccco2)c1 (stereo not drawn)	20.1%	44.7µM*	-0.9%[57.1 µM]	60.6%	-11.6%	-2.7%
O=C(O)c1cccc(N2C(=O)c3ccc(C(=O)c4cccc([N+](=O)[O-])c4)cc3C2=O)c1	-8.9%	-6.5%	-6.8%	-29.4%	56.2µM*	-39.6%
CC(C)(C)n1ncc2c(=O)n(Cc3ccc(Cl)cc3C(F)(F)F)cnc21	.	6.8%	.	-22.0%	.	-11.5%
c1coc(-c2nn3c(-c4ccco4)nnc3s2)c1	28.2µM*	-1.7%	?	?	?	?
CCOC(=O)Cc1csc(NC(=O)CSc2nc(-c3ccccc3)c(C#N)c(=O)[nH]2)n1	14.1%	-1.7%	-4.3%	-9.3%	-7.1%	3.0%
O=C1c2ccccc2C(=O)c2c(NCc3cccnc3)cccc21	-2.1%	-18.1%	-19.7%	8.6%	-1.4%	-12.5%
CS/C(=N\S(=O)(=O)c1cccs1)NC(=O)CSc1nc2ccccc2s1	?	?	?	?	50.1µM*	-26.1%
Nc1ccc2nc(-c3ccc(Cl)cc3)[nH]c2c1	0.3%	?	-6.7%[57.1 µM]	2.4%	-22.9%	14.0%
COc1ccc(C2=Nn3c(nnc3-c3ccccc3F)SC2)cc1OC1CCOC1 (stereo not drawn)	.	-2.5%	.	-18.4%	-6.6%	?
